Measured values reported in PubChem BioAssay.
Calls of active or inactive are those of the source. Unless noted, how the calls were made is not given here.

Legend:
[1] = tested on: Wnt5a (protein binding on small-molecule microarray); test: small molecules binding Wnt5a protein – biophysical, small-molecule microarray, 635/667 nm fluorescence, primary screen (AID 1142); conditions: 635 nm fluorescence, higher = more signal;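 further: fluorescence read at 667 nm with signal to noise per printed feature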
[2] = ATP-based viability of Huh7 replicon cells – cell-based, CellTiter-Glo luminescence, basal, 48 h, cytotoxicity control for HCV replication inhibitor project, primary screen (AID 1143); conditions: higher = more signal, called active from +8 up or from −8 down;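 further: Huh7 hepatoma cells carrying a hepatitis C replication reporter with no stimulus; test concentration not given here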
[3] = Pseudomonas biofilm growth suppression – PAO1 strain, BacTiter-Glo luminescence, LB-PBS, primary screen (AID 1144); conditions: P. aeruginosa PAO1 biofilm, 12 h, higher = more signal
[4] = basal CRE-LacZ reporter activity in PC12 – cell-based, unstimulated, primary screen (AID 1145); conditions: no forskolin, luminescence, 4.5 h, higher = more signal, called active from +8 up or from −8 down
[5] = forskolin-driven CRE-LacZ activity in PC12 – cell-based, CRE-LacZ reporter, forskolin-stimulated, primary screen (AID 1146); conditions: luminescence, 4.5 h, higher = more signal, called active from +8 up or from −8 down;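 further: PC12 cells with 6xCRE LacZ reporter stimulated by forskolin 10 µM; beta-galactosidase reporter signal reflecting CREB driven transcription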
[6] = molecular target: Streptavidin (Streptomyces avidinii) (UniProt P22629); test: compounds binding control protein streptavidin – biophysical, small-molecule microarray, 635/667 nm fluorescence, artefact control for SMM compound annotation, primary screen (AID 1147); conditions: higher = more signal;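 further: signal reflects streptavidin binding to arrayed compounds as a control protein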
Streptavidin (Streptomyces avidinii), sequence (P22629 whole entry, looked up): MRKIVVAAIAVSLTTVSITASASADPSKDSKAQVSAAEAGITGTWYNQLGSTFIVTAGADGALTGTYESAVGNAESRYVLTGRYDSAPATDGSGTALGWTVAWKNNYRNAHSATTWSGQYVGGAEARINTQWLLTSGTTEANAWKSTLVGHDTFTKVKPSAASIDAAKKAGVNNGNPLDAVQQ

[7] = probe aInhba binding on compound microarray – biochemical, small-molecule microarray, 635/667 nm fluorescence, primary screen (AID 1148); conditions: higher = more signal;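 further: score merges 667nm spot fluorescence with signal-to-noise for antibody binding to printed compounds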
Torsin-1A (Homo sapiens) [8] = molecular target: Torsin-1A (Homo sapiens) (UniProt O14656); test: TOR1A wild-type binding on microarray – cell lysate, small-molecule microarray, lysate, 635/667 nm, primary screen (AID 1149); conditions: COS7 hTOR1A-WT lysate, 635 nm fluorescence, higher = more signal
Torsin-1A (Homo sapiens), sequence (O14656 whole entry, looked up): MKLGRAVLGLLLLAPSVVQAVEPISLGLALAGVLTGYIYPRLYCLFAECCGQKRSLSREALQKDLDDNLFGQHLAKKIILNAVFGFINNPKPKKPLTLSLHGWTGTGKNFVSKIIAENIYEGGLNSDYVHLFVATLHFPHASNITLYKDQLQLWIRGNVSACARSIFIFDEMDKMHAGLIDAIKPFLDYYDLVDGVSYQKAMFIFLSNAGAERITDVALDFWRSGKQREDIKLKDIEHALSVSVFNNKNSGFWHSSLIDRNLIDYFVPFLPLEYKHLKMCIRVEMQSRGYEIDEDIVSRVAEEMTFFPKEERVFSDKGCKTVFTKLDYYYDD

Torsin-1A (Homo sapiens) [9] = molecular target: Torsin-1A (Homo sapiens) (UniProt O14656); test: torsin A mutant lysate binding on microarrays – cell lysate, small-molecule microarray, COS7 lysate, 635/667 nm fluorescence, primary screen (AID 1150); conditions: COS7 hTOR1A mutant lysate, 635 nm fluorescence, higher = more signal;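 further: score pools 667 nm emission and signal to noise measuring lysate protein binding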
[10] = tested on: Sonic hedgehog protein (Shh); test: Sonic hedgehog microarray binding compounds – biochemical, small-molecule microarray, 635/667 nm fluorescence, primary screen (AID 1151); conditions: 635 nm fluorescence, higher = more signal;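 further: Shh protein binding to compounds spotted on small-molecule microarray slides; score combines spot fluorescence intensity with signal-to-noise across triplicate slides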
[11] = optical density shifts of acrAB sulA E. coli – strain DRC41, OD650, 48 h, E. coli filamentation inducer project, primary screen (AID 1152); conditions: higher = more signal, called active from +8 up or from −8 down;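 further: E. coli MC1000 strain DRC41 lacking acrAB efflux pump and sulA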
[12] = probe aLefty1 binding on compound microarray – biochemical, small-molecule microarray, 635/667 nm fluorescence, primary screen (AID 1153); conditions: higher = more signal;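 further: score merges spot fluorescence with signal-to-noise ratio from the scanned slide images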
[13] = plasmodial surface anion channel blockers, osmotic lysis – cell-based, P. falciparum Indochina, OD700, 1 h, primary screen (AID 1154); conditions: P. falciparum Indochina infected RBC osmotic lysis, higher = more signal, called active from +8 up or from −8 down
[14] = plasmodial surface anion channel blockers, osmotic lysis – cell-based, P. falciparum Indochina, OD700, 2 h, primary screen (AID 1155);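 further: lysis reports solute entry through the parasite surface anion channel PSAC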; conditions: P. falciparum Indochina infected erythrocytes, higher = more signal, called active from +8 up or from −8 down
[15] = changes in parasitized red cell lysis, either direction – P. falciparum Indochina, OD700, 3 h, PSAC antagonist project, primary screen (AID 1156); conditions: P. falciparum-infected erythrocytes, osmotic lysis, higher = more signal, called active from +8 up or from −8 down
[16] = plasmodial surface anion channel blockers, osmotic lysis – cell-based, P. falciparum Indochina, OD700, 18 h, primary screen (AID 1157); conditions: P. falciparum Indochina infected erythrocytes, osmotic lysis OD700, 18 h; higher = more signal, called active from +8 up or from −8 down
[17] = S6 kinase pathway phospho-S6 level changes – cell-based, A549, cytoblot, luminescence, serum-stimulated, primary screen (AID 1158); conditions: 5 h, higher = more signal;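 further: serum-stimulated A549 lung adenocarcinoma cells; signal is phosphorylated S6 detected by cytoblot immunostaining with HRP secondary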
[18] = molecular target: NADPH oxidase 2 (Homo sapiens) (UniProt P04839); test: compounds shifting NOX2 Amplex Red fluorescence – cell-based, HEK293-NOX2, PMA-stimulated, NOX inhibitor project, primary screen (AID 1159); conditions: 45 min, higher = more signal, called active from +8 up or from −8 down; further: test concentration not given here
NADPH oxidase 2 (Homo sapiens), sequence (P04839 whole entry, looked up): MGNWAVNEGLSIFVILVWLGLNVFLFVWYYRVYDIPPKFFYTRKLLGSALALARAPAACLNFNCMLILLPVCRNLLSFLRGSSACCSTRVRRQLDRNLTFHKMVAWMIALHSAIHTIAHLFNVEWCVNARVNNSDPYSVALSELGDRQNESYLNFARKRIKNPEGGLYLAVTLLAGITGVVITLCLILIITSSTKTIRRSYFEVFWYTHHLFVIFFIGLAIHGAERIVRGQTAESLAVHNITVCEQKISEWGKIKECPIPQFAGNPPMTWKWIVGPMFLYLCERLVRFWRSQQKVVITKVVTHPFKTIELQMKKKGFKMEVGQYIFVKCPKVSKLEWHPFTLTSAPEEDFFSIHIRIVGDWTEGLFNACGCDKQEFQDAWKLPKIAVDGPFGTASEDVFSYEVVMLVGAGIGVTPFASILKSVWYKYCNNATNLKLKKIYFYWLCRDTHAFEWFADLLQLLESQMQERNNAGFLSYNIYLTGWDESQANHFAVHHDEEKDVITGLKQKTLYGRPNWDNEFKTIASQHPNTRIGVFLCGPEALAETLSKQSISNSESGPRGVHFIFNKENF

[19] = molecular target: NADPH oxidase 4 (Homo sapiens) (UniProt Q9NPH5); test: compounds shifting NOX4 Amplex Red fluorescence – cell-based, HEK293-NOX4, tetracycline-induced, NOX inhibitor project, primary screen (AID 1160); conditions: HEK293-NOX4, Amplex Red H2O2 fluorescence, 45 min; higher = more signal, called active from +8 up or from −8 down
NADPH oxidase 4 (Homo sapiens), sequence (Q9NPH5 whole entry, looked up): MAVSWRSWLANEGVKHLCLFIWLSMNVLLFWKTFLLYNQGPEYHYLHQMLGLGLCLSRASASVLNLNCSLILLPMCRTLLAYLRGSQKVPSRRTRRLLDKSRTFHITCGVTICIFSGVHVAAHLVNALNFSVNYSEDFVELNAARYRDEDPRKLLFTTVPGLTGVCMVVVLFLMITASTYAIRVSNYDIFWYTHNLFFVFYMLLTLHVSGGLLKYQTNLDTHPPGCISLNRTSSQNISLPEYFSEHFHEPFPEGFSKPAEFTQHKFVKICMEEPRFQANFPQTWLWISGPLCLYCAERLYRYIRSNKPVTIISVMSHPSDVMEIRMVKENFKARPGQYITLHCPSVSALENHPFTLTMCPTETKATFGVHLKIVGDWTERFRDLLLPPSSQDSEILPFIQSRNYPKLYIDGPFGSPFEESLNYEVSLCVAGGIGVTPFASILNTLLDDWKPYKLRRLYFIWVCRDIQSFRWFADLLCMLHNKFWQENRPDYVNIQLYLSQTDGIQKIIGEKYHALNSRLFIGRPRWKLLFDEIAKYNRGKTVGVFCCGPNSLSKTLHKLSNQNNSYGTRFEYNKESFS

[20] = molecular target: NADPH oxidase 5 (Homo sapiens) (UniProt Q96PH1); test: compounds shifting NOX5 Amplex Red fluorescence – cell-based, HEK293-NOX5, NOX inhibitor project, primary screen (AID 1161); conditions: HEK293-NOX5, ionomycin, 45 min, higher = more signal
NADPH oxidase 5 (Homo sapiens), sequence (Q96PH1 whole entry, looked up): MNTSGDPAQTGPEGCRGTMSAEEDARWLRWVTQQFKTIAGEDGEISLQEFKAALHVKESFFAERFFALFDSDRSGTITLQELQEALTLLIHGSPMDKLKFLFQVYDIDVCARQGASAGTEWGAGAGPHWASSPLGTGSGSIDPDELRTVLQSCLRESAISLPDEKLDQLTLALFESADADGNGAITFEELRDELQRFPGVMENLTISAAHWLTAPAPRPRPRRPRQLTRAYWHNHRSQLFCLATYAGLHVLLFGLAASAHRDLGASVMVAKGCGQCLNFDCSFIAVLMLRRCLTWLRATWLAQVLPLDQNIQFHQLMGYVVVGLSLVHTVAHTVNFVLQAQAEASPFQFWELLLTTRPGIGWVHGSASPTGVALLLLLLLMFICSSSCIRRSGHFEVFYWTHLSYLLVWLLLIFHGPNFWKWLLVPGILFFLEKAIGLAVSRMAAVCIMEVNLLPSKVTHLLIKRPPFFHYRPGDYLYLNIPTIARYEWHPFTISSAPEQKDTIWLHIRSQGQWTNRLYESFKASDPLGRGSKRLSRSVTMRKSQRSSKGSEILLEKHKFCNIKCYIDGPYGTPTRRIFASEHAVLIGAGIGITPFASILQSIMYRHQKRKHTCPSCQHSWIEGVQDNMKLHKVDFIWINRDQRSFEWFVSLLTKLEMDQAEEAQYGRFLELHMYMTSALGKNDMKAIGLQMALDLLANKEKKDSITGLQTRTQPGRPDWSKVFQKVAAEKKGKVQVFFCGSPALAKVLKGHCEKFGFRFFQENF

Row | Structure (SMILES) | composite z-score [1] | z-score [2] | z-score [3] | z-score [4] | z-score [5] | composite z-score [6] | composite z-score [7] | composite z-score (Torsin-1A (Homo sapiens) [8]) | composite z-score (Torsin-1A (Homo sapiens) [9]) | composite z-score [10] | z-score [11] | composite z-score [12] | z-score [13] | z-score [14] | z-score [15] | z-score [16] | z-score [17] | z-score [18] | z-score [19] | z-score [20]
1 | O=C1O[C@H](c2ccccc2)[C@H](c2ccccc2)N2[C@H]1[C@@H](C(=O)N1CCN(c3ncccn3)CC1)[C@]1(C(=O)Nc3ccc(C#CC4=CCCCC4)cc31)[C@H]2c1ccc(O)cc1 | -0.019 | -2.01 (inactive) | -0.134 (inactive) | 0.155 (inactive) | -0.196 (inactive) | 1.08 | -0.0448 | 0.268 | 0.839 | 1.13 | 0.635 (inactive) | 0.396 | 0.706 (inactive) | 0.574 (inactive) | -0.313 (inactive) | 1.01 (inactive) | 0.538 | 0.852 (inactive) | 0.537 (inactive) | 0.837
2 | CN(C)C(=O)[C@]1(Cc2ccccc2CN=[N+]=[N-])N=C(c2ccc(OCCCO)cc2)O[C@@H]1c1ccccc1CN=[N+]=[N-] | 0.49 | -5.26 (inactive) | -0.611 (inactive) | 1.31 (inactive) | -0.394 (inactive) | 0.61 | 0.461 | 1.14 | 0.917 | 1.11 | -0.214 (inactive) | 0.425 | 26.8 (active) | 13.4 (active) | 2.66 (inactive) | -0.0196 (inactive) | 1.18 | -3.36 (inactive) | -1.6 (inactive) | -1.78
3 | C[C@@H]1ON(c2cccc(C(=O)OC(C)(C)C)c2)[C@H](c2ccc(Br)cc2)[C@H]1C(=O)N1C(=O)OC[C@H]1Cc1ccccc1 | 0.458 | -0.242 (inactive) | 0.938 (inactive) | 1.49 (inactive) | -0.278 (inactive) | 0.852 | 0.134 | 0.18 | 0.389 | 0.937 | -0.46 (inactive) | 0.2 | -0.351 (inactive) | 0.488 (inactive) | -0.611 (inactive) | 0.011 (inactive) | 0.217 | -1.01 (inactive) | -0.079 (inactive) | -0.0305
4 | COC(=O)[C@@]1(Cc2ccc(OC)cc2)[C@H]2c3cc(C(=O)N4CCCC4)n(Cc4ccc(OC)c(OC)c4)c3C[C@H]2CN1C(=O)c1ccccc1 | 0.753 | -2.2 (inactive) | -0.139 (inactive) | 0.959 (inactive) | -0.265 (inactive) | 2.03 | 0.955 | 0.201 | 0.695 | 0.464 | -1.08 (inactive) | 1.61 | 4.08 (inactive) | 0.81 (inactive) | 1.92 (inactive) | 0.91 (inactive) | 0.0413 | 0.555 (inactive) | 0.235 (inactive) | -3.23
5 | C=C[C@H](COC(C)=O)N(C(=O)OC(C)(C)C)S(=O)(=O)c1ccc(Br)cc1 | 0.77 | -0.121 (inactive) | -0.41 (inactive) | 0.652 (inactive) | 1.66 (inactive) | 0.304 | 0.898 | 0.446 | 0.31 | 0.457 | 1.34 (inactive) | 0.312 | 0.874 (inactive) | -0.141 (inactive) | -0.301 (inactive) | 0.0544 (inactive) | 0.314 | 0.406 (inactive) | 0.356 (inactive) | -0.772
6 | COc1ccc(CCNC(=O)[C@@]2(C)c3ccccc3C(=O)N(Cc3cc(F)cc(C(F)(F)F)c3)[C@H]2c2ccc(CO)cc2)cc1 | 0.126 | -4.52 (inactive) | 1.3 (inactive) | 0.001 (inactive) | -1.28 (inactive) | -0.55 | -0.0791 | -0.621 | -0.0937 | -0.0895 | 0.753 (inactive) | -0.045 | 8.08 (active) | 0.906 (inactive) | 1.24 (inactive) | 0.526 (inactive) | 0.0269 | -1.38 (inactive) | -1.28 (inactive) | -1.5
7 | C=CCOC(=O)[C@H]1[C@@H]2C(=O)O[C@@H](c3ccccc3)[C@@H](c3ccccc3)N2[C@@H](c2ccc(OCCOC(=O)[C@H]3C[C@H]4C(=O)N5CCC[C@H]5C(=O)N4[C@H]3c3ccc(O)cc3)cc2)[C@]12C(=O)Nc1ccccc12 | 0.753 | -0.568 (inactive) | -0.696 (inactive) | 0.415 (inactive) | -0.702 (inactive) | 0.116 | -0.217 | 0.874 | 1.1 | 1.8 | -0.827 (inactive) | 0.227 | 1.72 (inactive) | 1.25 (inactive) | 1.58 (inactive) | 0.889 (inactive) | -0.352 | 2.25 (inactive) | 1.39 (inactive) | 1.87
8 | CCCC[C@@H]1C[C@H]1[C@@H](NC(=O)c1ccco1)c1ccc(Cl)cc1 | 0.202 | -2.63 (inactive) | 0.564 (inactive) | -0.561 (inactive) | 0.473 (inactive) | 2.09 | 0.306 | 0.104 | 0.481 | -0.292 | -1.54 (inactive) | 0.485 | 4.34 (inactive) | 0.904 (inactive) | 0.365 (inactive) | 0.74 (inactive) | -0.321 | -1.72 (inactive) | -2.56 (inactive) | 0.0234
